# Compound activity from PubChem.
# Shiga toxin inh – Shiga toxin inhibition; Vero cells, Shiga toxin protein synthesis inhibition reporter; hit rate 9.2% among 290,000; inhibition, % at 38.7 µM; in the data active means inhibition mostly above about 28%, no sharp cut-off; inactive means mostly below about 43%; further: 0% is about no effect
# Cycloheximide cs – counter-screen for Shiga toxin inhibitors: cycloheximide protein synthesis inhibition; cell reporter, cycloheximide protein synthesis inhibition counterscreen; max response, %; hit rate 12% among 300,000; in the data active means max response mostly above about 13%, no sharp cut-off; inactive means mostly below about 14%; further: read at 38.3 µM for the half of the compounds with a filed dose; 0% is about no effect
# Lassa entry inh – Lassa virus entry inhibition; Lassa virus pseudotype entry inhibition, cell reporter; Potency, µM (series often up to 37.9 µM), without a hit: top-dose activity change, negative = inhibition, hits mostly inhibitors; hit rate 1.2% among 300,000; calls by dose curve; tested in HEK293 cells; further: potency means the concentration at half of the fitted maximal effect; on the % scale 0 is the no-effect control and ±100 the full control effect; nearly all actives have a fitted effect of over 50% in size
# FMDV antiviral – antivirals against foot and mouth disease virus; FMDV antiviral cell-based qHTS; Potency, µM (titrated, usually from 57.9 µM), for the others: top-dose activity change, negative = inhibition, hits mostly inhibitors; hit rate 1.2% among 410,000; AID 1159524; calls by dose curve; tested in HEK293T cells; further: read-out not given here; potency means the concentration at half of the fitted maximal effect; on the % scale 0 is the no-effect control and ±100 the full control effect; nearly all actives have a fitted effect of over 45% in size
# HCV inh – blocks hepatitis C virus. hit rate 3.4% among 340,000. Potency, µM (series often up to 41.8 µM), without a hit: top-dose activity change, negative = inhibition, usual class: inhibitors. Huh7.5.1 HCVcc-Cre infection, luciferase reporter, 44 h; active means well fitted inhibition curve with a large enough effect; inconclusive means small, poorly fitted or top-dose-only effect, or another doubt; inactive means no such curve, though single readings can be large or run the other way; further: potency means the concentration at half of the fitted maximal effect; on the % scale 0 is the no-effect control and ±100 the full control effect
#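 Luciferase read-out (15 sec integration) after a 15 min room-temperature substrate step quantifies HCVcc-Cre infection. Cells, 1,000 per well, had compound added 4 h post-plating, then virus at ~0.5 moi, and were cultured 44 h.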
# MARV entry inh – blocks Marburg virus binding to or entry into cells; Potency, µM (titrated, usually from 37.8 µM), for inactives: at the top dose activity change, negative = inhibition, most hits filed as inhibitors; Marburg virus pseudotyped entry inhibition, cell reporter; AID 540276; hit rate 1.8% among 300,000; calls by dose curve; tested in HEK293 cells; further: potency means the concentration at half of the fitted maximal effect; on the % scale 0 is the no-effect control and ±100 the full control effect
# * hit, by the source's call; ? = inconclusive; nt = no result shown; + = active, no number; ! = a repeat was not active; [ ] = another dose, or the depositor's remark. A selection: hits, their analogues and other compounds. The true share with any hit is near 13%.
SMILES,Shiga toxin inh,Cycloheximide cs,Lassa entry inh,FMDV antiviral,HCV inh,MARV entry inh
Cc1ccc(CN2CCNC(=O)C2CC(=O)NCC(F)(F)F)o1 (stereo not given),-5,3,-2%[46.1 µM],26%,9%,12%[46.1 µM]
O=C1CC(NCCc2ccccc2)C(=O)N1CCc1ccccc1 (stereo not given),-6,6,6%,2%,4%,-20%
O=[N+]([O-])c1cc(S(=O)(=O)Nc2ccccc2)ccc1N1CCN(c2ccc(O)cc2)CC1,8,-3,-5%,5%,14%,1%
CC(C)(C)c1ccc(C(=O)Nc2nnc(SCC(=O)NCC3CCCO3)s2)cc1 (stereo not given),110*,56*,nt,?,?,nt
Cc1cc(NC(=O)Nc2nnc(N(C)Cc3ccccc3)s2)ccc1Br,nt,nt,-16%[46.1 µM],-21%,nt,?
O=C1N=C(N2CCOCC2)S/C1=C\c1cccs1,39*,22*,nt,66%,?,3%
CC1=C(C(N)=O)C(c2ccccn2)n2nc(SCc3ccccc3)nc2N1 (stereo not given),39,1,-3%,-14%,-2%,-23%
Oc1ccc(Br)cc1-c1nc2cnccn2c1NC1CCCCC1,-6,-6,4%,nt,?,?
Nc1nc(Nc2cccc(Cl)c2)nc(NCc2ccco2)c1[N+](=O)[O-],36,34*,?,?,?,5.6µM*
Cc1ccc(/C=C/C(=O)Nc2ccc(Cl)cc2Cl)cc1,nt,nt,?,1%,nt,nt
Nc1cc(S(=O)(=O)Nc2ccccc2Cl)ccc1N1CCCCC1,nt,nt,nt,23%,6.3µM*,nt
COc1ccc(OC)c2sc(NC(=O)C(C)C)nc12,8,13,nt,-9%,7.9µM*,nt
Cc1ccc(-c2nc(SCC(=O)N3CCc4ccccc43)c3c(=O)n(C)c(=O)n(C)c3n2)cc1,nt,nt,18%[46.1 µM],-7%,nt,nt
CCCc1ccc(C(=O)/C=C/N(C)C)cc1,42*,14*,?,-28%,2%,?
Cc1cc(C)n(CCCNC(=O)c2cc(COc3ccc(C)c(C)c3)on2)n1,-24,4,5%,-12%,-14%,0%
c1ccc(COc2ccc(OCCCN3CCCC3)cc2)cc1,+,38*,?,-16%,10µM*,13µM*
Cc1[nH][nH]c(=O)c1N=Nc1ccccc1C#N,40,50*,nt,nt,nt,nt
Cc1c(NC(=O)c2ccc(COc3ccc4ccccc4c3)o2)c(=O)n(-c2ccccc2)n1C,91*,31*,10%,-2%,-17%,?
Cn1ncc(S(=O)(=O)Cc2ccccc2)c(Cl)c1=O,19,9,12%,-68%,7%,2%[46.1 µM]
O=C(Nc1ccc(NC(=O)C2CC2)nc1)c1cccnc1,13,8,-1%,14%,6%,13%[46.1 µM]
COc1ccc(CCNc2nc(-c3sc(N)nc3C)cs2)cc1OC,-14,10,-20%,10µM*,-9%,?
Cc1oc(-c2cc(F)ccc2F)nc1CN1CCN(c2ncnc3ccccc23)CC1,19,25*,nt,16µM*,0.56µM*,nt
Cc1cc(C(=O)COc2ccc(Br)cc2F)c(C)n1CC1CCCO1 (stereo not given),nt,nt,nt,27%,nt,nt
Oc1cc(-n2cccn2)c(O)cc1-n1cccn1,70*,37*,nt,53%,-8%,nt
COc1cc(/C=N/NS(=O)(=O)c2ccc3ccccc3c2)ccc1OCCN1CCOCC1,25,18*,13%,32%,13%,?
SMILES,Shiga toxin inh,Cycloheximide cs,Lassa entry inh,FMDV antiviral,HCV inh,MARV entry inh
FC(F)(F)c1nc2ccccc2nc1N/N=C\c1ccccc1,94*,19*,-1%,16%,7%,4%[46.1 µM]
Cc1ccnn1CC(=O)N/N=C/c1ccc2c(c1)OCO2,37,18*,-1%,9%,22%,?
CSc1nnc(CNS(=O)(=O)c2ccc(Cl)cc2)n1C,-7,-4,?,-8%,15%,-11%[46.1 µM]
CN1CCN(c2ccc(NC(=O)Cc3ccccc3)cc2)CC1,75*,55*,0%,64%,?,9%
COc1ccc(C(=O)NCCSCc2cccc(Cl)c2)cc1OC,-6,-1,nt,-23%,-20%,nt
O=C(O)c1cc(N=Nc2ccc(-c3ccc(N=Nc4ccc(O)c(C(=O)O)c4)cc3)cc2)ccc1O,26*,12,nt,nt,nt,nt
Cc1cccc(C)c1NC(=O)CCCSc1nnc(-c2ccco2)o1,-12,-2,-1%,-6%,7%,-13%
CC1(c2ccc3ccccc3c2)NC(=O)N(CC(=O)N2CCN(S(=O)(=O)c3ccccc3F)CC2)C1=O (stereo not given),-14,-2,?,?,?,?
Cc1cc(Cl)ccc1OCC(=O)NNC(=O)c1ccc(=O)[nH]c1,nt,nt,0%,1%,17%,16%
CC(=O)Nc1cc(C(=O)NCc2ccccc2)ccc1Sc1ccc(C)cc1,nt,nt,-19%[46.1 µM],2%,nt,nt
CCSc1ccc(-c2ccco2)nn1,85*,48*,15%,54%,8%,?
O=C(Nc1ccc2c3c(cccc13)CC2)c1ccco1,53,19*,?,17%,0%,?
COc1cc(C(=O)N/N=C(\C)c2ccccn2)cc(OC)c1OC,-13,8,?,-13%,-25%,?
O=C(NCCN1CCCCC1)c1ccc(F)cc1Cl,27,12*,nt,0%,20%,nt
O=C(N/C(=C/c1ccc(Br)cc1)C(=O)N1CCOCC1)c1ccc(Br)o1,-3,-3,-4%[46.1 µM],24%,-16%,-9%[46.1 µM]
O=C(c1ccc2ccccc2c1)N1CCN(c2ccc([N+](=O)[O-])c(N3CCOCC3)c2)CC1,41,26*,?,?,?,7%
COc1ccccc1Nc1cc(N2CCOCC2)c2nonc2c1[N+](=O)[O-],3,-1,23%,-22%,-2%,6%
Cc1ccc(SCC(c2ccccc2)N2CCN(CC(C)C)CCC2=O)cc1 (stereo not given),89*,42*,nt,nt,nt,nt
Cc1ccc(-c2nc3ccccc3[nH]2)cc1NC(=O)c1sc2cc(Cl)ccc2c1Cl,54,20*,14%,22%,-47%,-19%
O=C(Nc1ccc(Cl)c([N+](=O)[O-])c1)Nc1nc2ccccc2s1,22,4,nt,nt,nt,nt
CCCn1c(=O)c2c(C(F)(F)F)cc(-c3ccco3)nc2n(CCC)c1=O,-4,-5,-18%,nt,12%,8%
CCOC(=O)C1(Cc2cccc(F)c2)CCN(C(=O)C2CCCO2)CC1 (stereo not given),17,-5,?,-16%,-2%,1%[46.1 µM]
COc1cc(OC)c(OC)cc1CN1CCc2nc(N3CCN(c4ccccc4F)CC3)ncc2C1,nt,nt,-2%[46.1 µM],11µM*,nt,nt
Cc1ccccc1CNC(=O)Nc1ccc(Cl)cc1,69*,34*,-6%[46.1 µM],16%,-20%,?
CN(C(=O)CSc1nnc(NCc2ccccc2)s1)C1CCS(=O)(=O)C1 (stereo not given),-2,12,-4%,9%,19%,19%[46.1 µM]
COc1cccc(NC(=O)COC(=O)c2c3c(nc4ccccc24)CCC(C)C3)c1 (stereo not given),-6,22,18µM*,32µM*,2µM*,7.3µM*
O=C(COc1cccnc1[N+](=O)[O-])Nc1ccc2c(c1)OCO2,59,-2,7%,24%,9%,10%
O=C(N/N=C/c1ccc([N+](=O)[O-])o1)C1CCCC1,1,1,?,-12%,?,?
